Test results from PubChem BioAssay AID1159580 (chemical genetic matrix, 2015).
Several values for one entry are separate records, joined by “and”; a condition that tells them apart may be missing. Identical values can stand only once. Out of some 5,500 compounds screened, about 2,000 (36%) were called active. Not shown: some 18% with an inconclusive outcome. Rule as the data show it: active = normalized growth mostly below about 0.91 (no sharp cut-off); inconclusive = no clear call, values can overlap the other calls; inactive = mostly above about 0.92. The list shows a part of the results.

Test: chemical genetic growth profiling, strain panel (AID 1159580);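 also: tested at 20 µM; growth read once vehicle control cultures reached saturation at 30 °C; 1 = growth at the plate median or of vehicle wells; lower values mean less growth of the strain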
Details: growth OD

Measured: normalized growth

CC(C)NNC(=O)c1ccncc1
inactive: S. cerevisiae deletion strains, locus YJR043C, strain POL32, stronger effect = lower value 1.01 | S. cerevisiae deletion strains, locus YJR075W, strain HOC1, stronger effect = lower value 1 | S. cerevisiae deletion strains, locus YKL068W, stronger effect = lower value 1.02 | S. cerevisiae deletion strains, locus YKL085W, strain MDH1 (second series), stronger effect = lower value 1.03 | S. cerevisiae deletion strains, locus YKL085W, strain MDH1, stronger effect = lower value 1.03 | S. cerevisiae deletion strains, locus YKL160W, strain elf1, stronger effect = lower value 1.01 | S. cerevisiae deletion strains, locus YKL190W, strain CNB1, stronger effect = lower value 1 | S. cerevisiae deletion strains, locus YKR001C, strain vps1, stronger effect = lower value 1.02 | S. cerevisiae deletion strains, locus YKR026C, strain gcn3, stronger effect = lower value 0.997 | S. cerevisiae deletion strains, locus YKR091W, strain srl3, stronger effect = lower value 1.01 | S. cerevisiae deletion strains, locus YLL001W, strain dnm1, stronger effect = lower value 1 | S. cerevisiae deletion strains, locus YLL026W, stronger effect = lower value 1.01 | S. cerevisiae deletion strains, locus YLL041C, strain sdh2, stronger effect = lower value 1.01 | S. cerevisiae deletion strains, locus YLR027C, strain aat2, stronger effect = lower value 0.996 | S. cerevisiae deletion strains, locus YLR039C, strain RIC1, stronger effect = lower value 1.02 | S. cerevisiae deletion strains, locus YLR058C, strain SHM2, stronger effect = lower value 1.01 | S. cerevisiae deletion strains, locus YLR102C, strain apc9, stronger effect = lower value 1.01 | S. cerevisiae deletion strains, locus YLR221C, strain rsa3, stronger effect = lower value 1.02 | S. cerevisiae deletion strains, locus YLR258W, strain gsy2, stronger effect = lower value 1.02 | S. cerevisiae deletion strains, locus YLR262C, strain YPT6 (second series), stronger effect = lower value 1 | S. cerevisiae deletion strains, locus YLR262C, strain YPT6, stronger effect = lower value 1.02 | S. cerevisiae deletion strains, locus YLR268W, strain sec22, stronger effect = lower value 1.03 | S. cerevisiae deletion strains, locus YLR320W, strain mms22, stronger effect = lower value 1.01 | S. cerevisiae deletion strains, locus YLR330W, strain CHS5, stronger effect = lower value 1.01 | S. cerevisiae deletion strains, locus YLR342W, strain FKS1 (second series), stronger effect = lower value 1.01 | S. cerevisiae deletion strains, locus YLR342W, strain FKS1, stronger effect = lower value 0.986 | S. cerevisiae deletion strains, locus YLR357W, strain rsc2, stronger effect = lower value 1.01 | S. cerevisiae deletion strains, locus YLR370C, strain arc18, stronger effect = lower value 1.01 | S. cerevisiae deletion strains, locus YLR371W, strain rom2, stronger effect = lower value 1 | S. cerevisiae deletion strains, locus YLR384C, strain iki3, stronger effect = lower value 0.995 | S. cerevisiae deletion strains, locus YLR418C, strain cdc73, stronger effect = lower value 1.04 | S. cerevisiae deletion strains, locus YML016C, strain PPZ1, stronger effect = lower value 1 | S. cerevisiae deletion strains, locus YML032C, strain rad52, stronger effect = lower value 1.02 | S. cerevisiae deletion strains, locus YML120C, strain ndi1, stronger effect = lower value 0.999 | S. cerevisiae deletion strains, locus YML124C, strain tub3, stronger effect = lower value 1.01 | S. cerevisiae deletion strains, locus YMR058W, strain fet3, stronger effect = lower value 1.03 | S. cerevisiae deletion strains, locus YMR078C, strain ctf18, stronger effect = lower value 1.01 | S. cerevisiae deletion strains, locus YMR125W, strain sto1, stronger effect = lower value 1.02 | S. cerevisiae deletion strains, locus YMR129W, stronger effect = lower value 1.01 | S. cerevisiae deletion strains, locus YMR205C, strain PFK2, stronger effect = lower value 1 | S. cerevisiae deletion strains, locus YMR223W, strain ubp8, stronger effect = lower value 1.02 | S. cerevisiae deletion strains, locus YMR231W, strain pep5, stronger effect = lower value 1 | S. cerevisiae deletion strains, locus YMR263W, strain SAP30, stronger effect = lower value 1.01 | S. cerevisiae deletion strains, locus YMR307W, strain GAS1, stronger effect = lower value 1.05 and 1 | S. cerevisiae deletion strains, locus YNL067W, strain RPL9B, stronger effect = lower value 1.01 | S. cerevisiae deletion strains, locus YNL071W, strain lat1, stronger effect = lower value 1.03 | S. cerevisiae deletion strains, locus YNL128W, strain TEP1, stronger effect = lower value 1.01 | S. cerevisiae deletion strains, locus YNL153C, strain GIM3, stronger effect = lower value 1.01 | S. cerevisiae deletion strains, locus YNL175C, strain NOP13, stronger effect = lower value 0.994 | S. cerevisiae deletion strains, locus YNL197C, strain WHI3, stronger effect = lower value 0.989 | S. cerevisiae deletion strains, locus YNL209W, strain ssb2, stronger effect = lower value 1.03 | S. cerevisiae deletion strains, locus YNL224C, strain SQS1, stronger effect = lower value 1.02 | S. cerevisiae deletion strains, locus YNL233W, strain BNI4, stronger effect = lower value 1.01 | S. cerevisiae deletion strains, locus YNL248C, strain rpa49, stronger effect = lower value 1.01 | S. cerevisiae deletion strains, locus YNL250W, strain rad50, stronger effect = lower value 1.02 | S. cerevisiae deletion strains, locus YNL271C, strain bni1, stronger effect = lower value 1.02 | S. cerevisiae deletion strains, locus YNL298W, strain CLA4, stronger effect = lower value 1.01 | S. cerevisiae deletion strains, locus YNL307C, strain MCK1, stronger effect = lower value 1.02 | S. cerevisiae deletion strains, locus YNL322C, strain KRE1 (second series), stronger effect = lower value 1.01 | S. cerevisiae deletion strains, locus YNL322C, strain KRE1, stronger effect = lower value 1 and 0.981 | S. cerevisiae deletion strains, locus YNR049C, strain mso1, stronger effect = lower value 1.01 | S. cerevisiae deletion strains, locus YNR052C, strain pop2, stronger effect = lower value 1.02 | S. cerevisiae deletion strains, locus YOL006C, strain TOP1, stronger effect = lower value 1.04 | S. cerevisiae deletion strains, locus YOL012C, strain htz1 1.02 | S. cerevisiae deletion strains, locus YOL147C, strain pex11, stronger effect = lower value 1.01 | S. cerevisiae deletion strains, locus YOR001W, strain rrp6, stronger effect = lower value 0.998 | S. cerevisiae deletion strains, locus YOR061W, strain CKA2, stronger effect = lower value 1.01 | S. cerevisiae deletion strains, locus YOR069W, strain VPS5, stronger effect = lower value 1.01 | S. cerevisiae deletion strains, locus YOR070C, strain gyp1, stronger effect = lower value 1.01 | S. cerevisiae deletion strains, locus YOR080W, strain dia2, stronger effect = lower value 1.01 | S. cerevisiae deletion strains, locus YOR083W, strain WHI5 (second series), stronger effect = lower value 1.01 | S. cerevisiae deletion strains, locus YOR083W, strain WHI5, stronger effect = lower value 0.998 | S. cerevisiae deletion strains, locus YOR106W, strain vam3, stronger effect = lower value 1.02 | S. cerevisiae deletion strains, locus YOR136W, strain idh2, stronger effect = lower value 1.02 | S. cerevisiae deletion strains, locus YOR144C, strain elg1, stronger effect = lower value 1.01 | S. cerevisiae deletion strains, locus YOR184W, strain ser1, stronger effect = lower value 1.04 | S. cerevisiae deletion strains, locus YOR265W, strain rbl2, stronger effect = lower value 1.01 | S. cerevisiae deletion strains, locus YOR270C, strain vph1, stronger effect = lower value 1.06 | S. cerevisiae deletion strains, locus YOR290C, strain snf2, stronger effect = lower value 1.01 | S. cerevisiae deletion strains, locus YOR316C, strain cot1, stronger effect = lower value 1.02 | S. cerevisiae deletion strains, locus YPL051W, strain arl3, stronger effect = lower value 1.01 | S. cerevisiae deletion strains, locus YPL055C, strain LGE1, stronger effect = lower value 1.02 | S. cerevisiae deletion strains, locus YPL078C, strain atp4, stronger effect = lower value 1.01 | S. cerevisiae deletion strains, locus YPL106C, strain sse1, stronger effect = lower value 0.991 | S. cerevisiae deletion strains, locus YPL240C, strain hsp82, stronger effect = lower value 1.02 | S. cerevisiae deletion strains, locus YPL241C, strain CIN2, stronger effect = lower value 0.995 and 0.982 | S. cerevisiae deletion strains, locus YPR119W, strain clb2, stronger effect = lower value 1 | S. cerevisiae deletion strains, locus YPR141C, strain kar3, stronger effect = lower value 1.01 | S. cerevisiae deletion strains, locus YPR163C, strain tif3, stronger effect = lower value 1.02 | S. cerevisiae deletion strains, locus YPR167C, strain met16, stronger effect = lower value 1.02 | S. cerevisiae deletion strains, strain wtn01, stronger effect = lower value 1.02 | S. cerevisiae strains, strain wild type, stronger effect = lower value 1.01
